PP5 inh = blocks human protein phosphatase 5 activity; purified PP5c, OMFP substrate fluorescence; inhibition, % at 6.7 µM; 320,000 tested, 0.18% active;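 active means inhibition above the campaign's mean inhibition across all tested compounds plus 3 SD, cut at about 9.5% in these data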
Beta cell apopt = beta cell apoptosis inhibition; INS-1E cytokine-induced death, ATP luminescence, 48 h; percent of positive-control rescue, neutral wells zero; protection from apoptosis, % (test concentration not listed); 300,000 tested, 0.8% active; AID 435005;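 active means Every replicate reaches about 75%, or at least half do and their mean reaches it too, limit read from the data; inconclusive means At least half of replicates reach the limit but their mean does not; inactive means Under half of replicates reach the limit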;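 further: higher means more ATP so stronger rescue from cytokine killing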
PP1 counter = blocks human PP1-alpha phosphatase, a PP5 counter-screen; inhibition, % at 6.7 µM; P62136; purified PP1alpha, OMFP fluorescence; 320,000 tested, 0.9% active;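 active means inhibition above the mean inhibition of all tested compounds plus 3 SD, computed separately for each screening campaign, cut at about 15% in these data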
Target sequence (P62136 whole entry, looked up): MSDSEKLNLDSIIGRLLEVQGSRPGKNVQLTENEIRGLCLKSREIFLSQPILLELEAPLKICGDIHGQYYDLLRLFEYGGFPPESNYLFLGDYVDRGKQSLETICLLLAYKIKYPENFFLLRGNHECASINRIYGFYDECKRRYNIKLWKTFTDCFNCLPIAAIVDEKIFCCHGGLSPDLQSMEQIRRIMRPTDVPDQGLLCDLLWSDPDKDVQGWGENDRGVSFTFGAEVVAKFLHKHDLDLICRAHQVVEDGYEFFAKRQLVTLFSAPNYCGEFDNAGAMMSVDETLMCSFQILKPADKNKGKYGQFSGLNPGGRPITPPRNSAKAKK
SKKanGAS inh = blocks kanamycin growth of S. pyogenes SKKanGAS strain; BacTiter-Glo, 6 h; inhibition, % at 7.5 µM; 300,000 tested, 1.3% active;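 active means mean replicate score, as percent of positive control median, at least 50; inconclusive means mean below 50 but one replicate at or above 50; inactive means mean and every replicate below 50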;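 further: strain carries kanamycin resistance gene driven by streptokinase promoter and grows in 40 µg/ml kanamycin; loss of luminescence reflects streptokinase promoter inhibition or plain growth inhibition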
CSC inhib = blocks cancer stem cells. AID 2717. inhibition, % at 7.5 µM. 300,000 tested, 1.1% active. cancer stem cell-like cells viability, luminescence; in the data active means inhibition above about 75%; inconclusive means no clear call, values can overlap the other calls; tested in HMLE shEcad cells
Each line names hits and unclear results; the compound was inactive in the other large screens. An excerpt weighted towards active compounds, which were near 3.1% of everything screened.

Cc1ccc(S(=O)(=O)NCC(=O)OCC(=O)Nc2cccc(S(=O)(=O)N3CCOCC3)c2)cc1	none (no result: PP5 inh, PP1 counter, SKKanGAS inh)
O=[N+]([O-])c1cc([N+](=O)[O-])c2cc3ccccc3nc2c1	CSC inhib 80.0
CC/C(=N\NC(=O)c1cc(C2CC2)[nH]n1)c1ccccc1	none
C#CCOCCOCCOCCNc1nc(N2CCN(C(=O)CCCCCCCCCCNC(=O)Cn3cc(C[C@@H](C)O)nn3)CC2)nc(N2CCN(C(=O)CCCCCCCCCCNC(=O)[C@@H]([C@H](C)O)n3cc(C)nn3)CC2)n1	CSC inhib 158 (no result: SKKanGAS inh)
C#CCOCCOCCOCCNc1nc(N2CCN(C(=O)CCCCCCCCCCNC(=O)[C@H](CCCN=C(N)N)n3cc(C[C@@H](C)CC)nn3)CC2)nc(N2CCN(C(=O)CCCCCCCCCCNC(=O)[C@@H]([C@H](C)CC)n3cc(CCCCCN)nn3)CC2)n1	Beta cell apopt 107, PP1 counter 71, CSC inhib 168 (no result: SKKanGAS inh)
CC(=O)N1N=C(c2cccs2)CC1c1ccc(Br)cc1 (stereo not given)	none
CC(C)c1ccc(/C=C(\c2nc3ccccc3[nH]2)S(=O)(=O)c2ccccc2)cc1	Beta cell apopt 102.3
O=C(/C=C\c1ccco1)Nc1nc(-c2ccc3ccccc3c2)cs1	SKKanGAS inh 63
Cc1cc(C)c(NC(=O)COC(=O)c2nc3nccc(C)n3n2)c(Cl)c1	none (no result: SKKanGAS inh)
Cc1cc(C(=O)CN2C(=O)C(=O)N(Cc3ccco3)C2=O)c(C)n1CCc1ccc(F)cc1	PP1 counter 16.9 (no result: SKKanGAS inh)
CCNC(=O)N1CCCC(C(=O)c2ccc(C(F)(F)F)cc2)C1 (stereo not given)	none (no result: Beta cell apopt)
O=C(Nc1ccc(Br)c(C(F)(F)F)c1)c1ccc(C(F)(F)F)cc1	Beta cell apopt 74, SKKanGAS inh 106, CSC inhib 110
COC(=O)C1=C(C)N(Cc2ccccc2)C(=NCc2cccc(Cl)c2)N[C@H]1c1ccccc1	CSC inhib 122 (no result: PP5 inh, PP1 counter, SKKanGAS inh)
CCc1nnc(NC(=O)c2csc3c2CCC(C)C3)s1 (stereo not given)	none
CC(C)c1ccc(OCC(=O)NCc2n[nH]c(=O)c3ccccc23)cc1	none (no result: CSC inhib)
CC(C)=NNC(=O)C1=NNC(=O)C1	none
Cc1nc(C)c(C(=O)N/N=C/c2cc(Br)ccc2O)s1	Beta cell apopt 80, SKKanGAS inh 91
Cc1ccc(C2(c3ccccc3)NC(=O)N(CC(=O)NC3(C#N)CCCC3)C2=O)cc1C (stereo not given)	none (no result: SKKanGAS inh)
CC(=O)Oc1c(Cl)cc(Cl)cc1/C=C/c1ccc2ccccc2n1	CSC inhib 108.6
CCC1(CC)NC(=O)N(CC(=O)OC(C)C(=O)Nc2ccccc2OC)C1=O (stereo not given)	none
CC1C(=O)C(C)C(c2ccc(Br)cc2)NC1c1ccc(Br)cc1 (stereo not given)	none
COCCn1c(-c2ccc(C)cc2)nc2oc3cc(OC)ccc3c(=O)c2c1=O	none
O=C(Nc1cccc(NC(=O)c2cccs2)c1)c1cccnc1	none (no result: CSC inhib)
S=C(c1cn(CCOc2cccc3ccccc23)c2ccccc12)N1CCCC1	Beta cell apopt 105, PP1 counter 24
Nc1nonc1C(=O)NCCN=Cc1cc(Cc2ccccc2)cc(Br)c1O	SKKanGAS inh 52 (no result: CSC inhib)
COc1cccc(NC(=O)c2nc(SC)ncc2Cl)c1	none
O=S(=O)(/C(=C/c1ccc(C(F)(F)F)cc1)c1nc2ccccc2[nH]1)c1ccccc1	Beta cell apopt 99.7, CSC inhib 100.8
COc1cccc(C(=O)Nc2cccc(NC(=O)c3ccccc3Cl)c2)c1	none (no result: Beta cell apopt)
CCC(=O)N1c2ccc(S(=O)(=O)N3CCN(c4ccc([N+](=O)[O-])cc4)CC3)cc2CC1C (stereo not given)	Beta cell apopt 92
COc1ccc(OCC(=O)Nc2ccccc2N2CCCCC2)cc1	none
O=C(N/N=C/c1cc([N+](=O)[O-])ccc1O)C(O)(c1ccccc1)c1ccccc1	SKKanGAS inh 51 (no result: Beta cell apopt)
CCCOC(=O)/C(C(N)=NCc1ccccc1)=C(\O)OCCC	Beta cell apopt 109.4
CC1(C)N=C(N)N=C(N)N1c1ccccc1	SKKanGAS inh 105
COc1ccc(C2=NN(C(=O)CSc3ncccn3)C(c3ccc(C)cc3)C2)cc1 (stereo not given)	none
CCc1ccc(CCC(=O)Nc2ncc(Cc3ccccc3Cl)s2)o1	CSC inhib 82
CCCCNC(=O)C1Cc2cc(S(=O)(=O)N3CCCCC3)ccc2N1C(C)=O (stereo not given)	none
COc1nc(SC)nc(Cl)c1Cc1ccc(OC(C)C)cc1	none
c1ccc(CN2CCN(Cc3c[nH]c4ccccc34)CC2)cc1	Beta cell apopt 86.5
COc1ccc(CCNC(=O)c2cc3c(=O)n4cccc(C)c4nc3n(Cc3ccco3)c2=N)cc1OC	Beta cell apopt 105
Cc1ccc(/C=N\Nc2nc3ccc(Cl)cc3[nH]2)o1	none
Clc1ccc(C2=Nn3c(nnc3-c3n[nH]c4c3CCC4)SC2)cc1	none
CC(C)(C)C(=O)NC(NC(=S)Nc1sc2c(c1C#N)CCCC2)C(Cl)(Cl)Cl (stereo not given)	SKKanGAS inh 50 (no result: CSC inhib)
C/C(=C\c1ccc(N)cc1)c1nc2ccccc2[nH]1	none
O=C(NNC(=O)c1cc2cc3ccccc3nc2s1)c1cccc(Cl)c1	none
COc1ccccc1/C=C1\SC(=S)N(CCC(=O)NNC(=O)c2ccccc2O)C1=O	SKKanGAS inh 52
Cc1ccc(C(=O)NC2CCc3ccccc3C2=O)cc1 (stereo not given)	none
COc1cc(/C=C/C(=O)OCC(=O)N2CCN(C(=O)c3ccco3)CC2)ccc1O	none
Cc1cccc(C)c1NC(=S)N/N=C/c1ccc(OCCC(C)C)cc1	SKKanGAS inh 67 (no result: Beta cell apopt)
CN(c1ccccc1)S(=O)(=O)c1ccc(NC(=O)c2ccccc2)cc1	none
O=C(c1cccc(Cl)c1)N1CCC(=O)N(C(COCc2cccc(Cl)c2)Cc2ccccc2)CC1 (stereo not given)	none
CC(C)Oc1ccc(C(=O)Nc2ccc(Cl)c(S(=O)(=O)Nc3ccc(Cl)cc3)c2)cc1	SKKanGAS inh 110
Cc1ccc2ccc(C(Nc3ccccn3)c3ccccc3)c(O)c2n1 (stereo not given)	SKKanGAS inh 85 (no result: Beta cell apopt, CSC inhib)
COC(=O)CSc1nnc(NC(=O)c2ccc3c(c2)OCO3)s1	SKKanGAS inh 52 (no result: Beta cell apopt)
CCC(=O)Nc1nc(C)c(-c2csc(Nc3cccc(O)c3)n2)s1	CSC inhib 77
O=C(c1cc(COc2ccc3ncccc3c2)on1)N1CCCC1	none
COc1ccccc1N(CC(=O)NCCSc1ccccn1)S(=O)(=O)c1ccccc1	none
Cc1ccc(C2CC(c3cccs3)=NN2C(=O)c2ccc(Br)o2)cc1 (stereo not given)	SKKanGAS inh 88
COC(=O)c1c(-c2ccc(N(C)C)cc2)sc2ccc(OC)cc12	CSC inhib 106 (no result: PP5 inh, PP1 counter, SKKanGAS inh)
Cc1cc(NC(=O)/C=C/c2ccccc2Cl)n(-c2nc3ccccc3[nH]2)n1	SKKanGAS inh 81
COc1ccc(-c2noc(CNC(=O)c3ccc4c(c3)OCO4)n2)cc1OC	none
Cc1ccc(NC2=C/C(=N\S(=O)(=O)c3cccs3)c3ccccc3C2=O)c(C)c1	Beta cell apopt 114, SKKanGAS inh 100
